{"source": "PubChem BioAssay AID602292", "about": "(National Center for Advancing Translational Sciences (NCATS), 2012)", "note": "Among all 1,300 compounds or so, about 380 (29%) were called active. Inconclusive results (about 37%) are left out. The call rests on the fitted dose curve; in most records, active means well fitted inhibition curve with a large enough effect; inconclusive means small, poorly fitted or top-dose-only effect; inactive means flat fitted curve, though single readings scatter. The list shows a part of the results. Entries that show only a call come without a potency. Potency means the concentration at half of the fitted maximal effect."}
{"target": "Thyrotropin receptor (Homo sapiens) (UniProt P16473)", "sequence (P16473 whole entry, looked up)": "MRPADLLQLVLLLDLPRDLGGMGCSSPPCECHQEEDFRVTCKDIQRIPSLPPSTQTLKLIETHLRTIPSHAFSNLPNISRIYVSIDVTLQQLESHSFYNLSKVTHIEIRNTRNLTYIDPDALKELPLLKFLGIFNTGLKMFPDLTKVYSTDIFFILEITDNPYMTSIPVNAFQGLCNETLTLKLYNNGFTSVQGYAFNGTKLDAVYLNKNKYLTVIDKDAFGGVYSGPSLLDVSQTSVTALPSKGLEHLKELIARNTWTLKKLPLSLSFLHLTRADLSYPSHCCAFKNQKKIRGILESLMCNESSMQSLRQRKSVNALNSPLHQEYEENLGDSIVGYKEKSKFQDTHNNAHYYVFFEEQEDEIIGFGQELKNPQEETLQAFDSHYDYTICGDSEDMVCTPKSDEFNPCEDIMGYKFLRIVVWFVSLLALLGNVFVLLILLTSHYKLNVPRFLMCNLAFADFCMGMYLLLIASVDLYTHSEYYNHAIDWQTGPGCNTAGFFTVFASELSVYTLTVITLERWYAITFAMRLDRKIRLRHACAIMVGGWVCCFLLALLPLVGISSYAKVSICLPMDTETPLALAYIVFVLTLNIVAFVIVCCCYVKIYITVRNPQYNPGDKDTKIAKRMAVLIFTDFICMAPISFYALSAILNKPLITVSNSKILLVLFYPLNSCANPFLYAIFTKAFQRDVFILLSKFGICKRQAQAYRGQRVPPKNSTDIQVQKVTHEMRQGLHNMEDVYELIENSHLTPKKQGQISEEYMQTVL", "assay": "qHTS for antagonists of the Thyroid Stimulation Hormone Receptor: Hit Validation in Primary Screen; further: nearly all actives have a fitted effect of over 80% in size", "settings": "TSHR-expressing cells, cAMP antagonist mode; series mostly up to 58 µM", "in_short": "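Competitive HTRF detected cAMP in lysates of TSHR cells, read 30 minutes after antibody and d2 addition at room temperature. Before lysis, cells had 2 hours at 37 deg C with compound plus EC80 TSH, 4nM final.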"}
{"smiles": "O=C(COC(=O)C12CC3CC(CC(Br)(C3)C1)C2)Nc1cccc(S(=O)(=O)N2CCOCC2)c1", "Potency": "23.9 µM (active)"}
{"smiles": "Cc1ccc(/C=N/n2c(COc3ccccc3)n[nH]c2=S)s1", "Potency": "inactive"}
{"smiles": "Cc1ccc(OCc2nnc(NC(=O)c3cccnc3)s2)cc1", "Potency": "inactive"}
{"smiles": "COc1cc(OC)c(NC(=O)Cn2cnc3sc(C)c(S(=O)(=O)N4CCOCC4)c3c2=O)cc1Cl", "Potency": "inactive"}
{"smiles": "Cc1ccc(S(=O)(=O)N2CCCC(C(=O)NC3CCCC3)C2)cc1Cl", "note": "(stereo not drawn)", "Potency": "inactive"}
{"smiles": "CC(=O)c1ccc(N(C(=O)CNC(=O)c2ccco2)C(C(=O)NC2CCCC2)c2ccncc2)cc1", "note": "(stereo not drawn)", "Potency": "inactive"}
{"smiles": "Cc1cc(=O)oc2ccc(OCc3ccccc3)cc12", "Potency": "inactive"}
{"smiles": "O=c1c2nncn2c2cccnc2n1CCNc1ncc(C(F)(F)F)cc1Cl", "Potency": "inactive"}
{"smiles": "O=c1[nH]cccc1-c1nc2ccccc2n1Cc1ccc(F)cc1", "Potency": "inactive"}
{"smiles": "O=C(Nc1ccc2oc(-c3ccccc3F)nc2c1)c1ccc2c(c1)OCCO2", "Potency": "30.1 µM (active)"}
{"smiles": "CSCC[C@H](NC(=O)c1ccc(Cl)c(S(=O)(=O)N2CCCC2)c1)c1nc2ccccc2[nH]1", "Potency": "inactive"}
{"smiles": "COc1ccccc1C(=O)NCCC(=O)Nc1ccc(OC(F)(F)F)cc1", "Potency": "inactive"}
{"smiles": "O=C(NCCc1ccc(Cl)cc1Cl)c1cc([N+](=O)[O-])c[nH]c1=O", "Potency": "16.9 µM (active)"}
{"smiles": "C[C@@H](NC(=O)[C@@H]1Cc2ccccc2CN1)C(=O)NC1CCCCC1", "Potency": "inactive"}
{"smiles": "Cc1cc2nc(SCCOC(=O)Nc3ccc(Cl)cc3)nc(C)c2cc1C", "Potency": "inactive"}
{"smiles": "COc1cccc(CNC(=O)c2nnn(CC(=O)Nc3cc(Cl)ccc3C)c2N)c1", "Potency": "inactive"}
{"smiles": "Cc1cccc(CC(=O)NCC(=O)NCc2cc(=O)n(C)c(=O)n2C)c1", "Potency": "inactive"}
{"smiles": "O=C(Nc1cc(S(=O)(=O)N2CCCCC2)ccc1Cl)c1ccccc1NS(=O)(=O)c1ccc(F)cc1", "Potency": "7.57 µM (active)"}
{"smiles": "O=C(c1ccc(Cl)c(S(=O)(=O)N2CCCCC2)c1)N1CCCC1", "Potency": "inactive"}
{"smiles": "COc1ccc(NC(=O)CCC2CCCCC2)cc1S(=O)(=O)N1CCCCC1", "Potency": "37.9 µM (active)"}
{"smiles": "NS(=O)(=O)c1ccc(CCNC(=O)c2cc3ccccc3s2)cc1", "Potency": "inactive"}
{"smiles": "O=S(=O)(Nc1cc(Cl)ccc1-n1cncn1)c1cc(Br)ccc1Br", "Potency": "15.1 µM (active)"}
{"smiles": "CN(Cc1ccccc1)S(=O)(=O)c1ccc(OCC(=O)NCc2ccccn2)cc1", "Potency": "inactive"}
{"smiles": "COc1ccc(S(=O)(=O)Nc2ccccc2C(=O)Nc2nc(-c3ccc(F)cc3)cs2)cc1OC", "Potency": "3.38 µM (active)"}
{"smiles": "COc1cccc(CN(C)C(=O)c2ccc(OCC(=O)Nc3cccc(C(F)(F)F)c3)c(OC)c2)c1", "Potency": "23.9 µM (active)"}
{"smiles": "O=C(Nc1ccncc1)C1CCN(S(=O)(=O)c2cccc(C(F)(F)F)c2)CC1", "Potency": "inactive"}
{"smiles": "COc1cccc(NC(=S)N2CCCN(Cc3ccc(F)cc3)C2)c1", "Potency": "inactive"}
{"smiles": "COc1ccc(C(C(=O)NC(C)(C)C)N(CCc2ccccc2)C(=O)CCC(=O)Nc2cc(C)on2)cc1", "note": "(stereo not drawn)", "Potency": "inactive"}
{"smiles": "CC1CCc2c(sc(NC(=O)c3ccco3)c2C(=O)O)C1", "note": "(stereo not drawn)", "Potency": "inactive"}
{"smiles": "COC(=O)CSc1nc(NCc2ccccc2)nc(N(C)C)n1", "Potency": "inactive"}
{"smiles": "COc1ccc(Nc2ccc([N+](=O)[O-])c3nonc23)c(OC)c1", "Potency": "inactive"}
{"smiles": "O=C(CSc1ncnc2ccccc12)c1ccc2c(c1)OCCO2", "Potency": "26.9 µM (active)"}
{"smiles": "COc1ccc(-c2cc(-c3nc4ccccn4c3NCc3ccccc3)ccc2OC)cc1", "Potency": "2.69 µM (active)"}
{"smiles": "O=C(NC1CCCCC1)c1cc(-c2ccccc2O)on1", "Potency": "inactive"}
{"smiles": "O=C(CSc1nnc(NC(=O)c2cccc(Br)c2)s1)NCC1CCCO1", "note": "(stereo not drawn)", "Potency": "inactive"}
{"smiles": "COc1cccc(NC(=O)Nc2nc(-c3ccc(OC)c(OC)c3)cs2)c1", "Potency": "15.1 µM (active)"}
{"smiles": "CCOC(=O)N1CCN(C(=O)c2ccc(NS(=O)(=O)c3ccc(C)cc3)cc2)CC1", "Potency": "inactive"}
{"smiles": "CCN(c1ccccc1)S(=O)(=O)c1ccc(NC(=O)c2nc(S(C)(=O)=O)ncc2Cl)cc1", "Potency": "26.9 µM (active)"}
{"smiles": "O=C(O)c1ccc(NC2=C(Cl)C(=O)c3ccccc3C2=O)cc1", "Potency": "30.1 µM (active)"}
{"smiles": "CC1CCCC(N2CCN(S(=O)(=O)c3ccccc3)CC2)C1", "note": "(stereo not drawn)", "Potency": "inactive"}
{"smiles": "CC(C)Nc1ncnc2c1nnn2Cc1ccccc1", "Potency": "inactive"}
{"smiles": "N#Cc1ccc(C(=O)Nc2nc(-c3cccs3)c(C(=O)C(F)(F)F)s2)cc1", "Potency": "6.01 µM (active)"}
{"smiles": "CC1CN(C(=O)CCn2c(=O)oc3ccccc32)CC(C)O1", "note": "(stereo not drawn)", "Potency": "inactive"}
{"smiles": "CC(C)Oc1ccc(C(=O)Nc2ccc(Cl)c(S(=O)(=O)Nc3ccc(Cl)cc3)c2)cc1", "Potency": "21.3 µM (active)"}
{"smiles": "N#Cc1ccc(NC(=O)Nc2ccc(Cl)cc2)cc1", "Potency": "7.57 µM (active)"}
{"smiles": "CC(C)C1Nc2c(O)cc(Cl)c([N+](=O)[O-])c2C2C=CCC21", "note": "(stereo not drawn)", "Potency": "8.49 µM (active)"}
{"smiles": "O=S(=O)(Nc1cccc(-n2cnnn2)c1)c1ccccc1C(F)(F)F", "Potency": "inactive"}
{"smiles": "CCc1ccc(NS(=O)(=O)c2cc3[nH]c(=O)c(=O)[nH]c3cc2C)cc1", "Potency": "inactive"}
{"smiles": "COc1ccc(N2C(=O)NC(NS(=O)(=O)c3ccc(Cl)cc3)(C(F)(F)F)C2=O)cc1", "note": "(stereo not drawn)", "Potency": "inactive"}
{"smiles": "Cc1cc(/C=C2\\Sc3ccccc3N2C)cc(C)[n+]1CC1CCCO1", "note": "(stereo not drawn)", "Potency": "30.1 µM (active)"}
{"smiles": "O=C(N/N=C/c1ccc[nH]1)c1sc2ccccc2c1Cl", "Potency": "inactive"}
{"smiles": "N#Cc1c(C(F)(F)F)cc(-c2ccc(Cl)cc2)[nH]c1=O", "Potency": "10.7 µM (active)"}
{"smiles": "O=C(N[C@H]1C/C=C\\C(c2ccc(F)cc2)N(Cc2ccccc2)C(=O)C1)OCC1c2ccccc2-c2ccccc21", "note": "(stereo partly drawn)", "Potency": "inactive"}
{"smiles": "COc1cccc(N2CCN(c3ncnc4c3cnn4-c3ccc(C)cc3C)CC2)c1", "Potency": "10.7 µM (active)"}
{"smiles": "Cc1onc(-c2ccccc2)c1NC(=O)N(Cc1ccccc1)C(C)C", "Potency": "inactive"}
{"smiles": "COc1ccc(/C=N/n2c(C)nnc2C)c(OC)c1OC", "Potency": "inactive"}
{"smiles": "Cc1ccc(N2C(=O)C3C4C=CC(CC4)C3C2=O)cc1Cl", "note": "(stereo not drawn)", "Potency": "inactive"}
{"smiles": "O=c1[nH]c(=O)c2nnc(N/N=C/c3ccccc3F)nc2[nH]1", "Potency": "inactive"}
{"smiles": "COc1ccc(-c2ccc(SCc3ccccn3)nn2)cc1OC", "Potency": "inactive"}
{"smiles": "CC(=O)N(C)c1ccc(N=NC2C(=O)N(C(N)=S)N=C2C)cc1", "note": "(stereo not drawn)", "Potency": "inactive"}
{"smiles": "CCS(=O)(=O)c1ccc(C(=O)Nc2ccccc2)c(Cl)c1Cl", "Potency": "inactive"}
{"smiles": "Cc1nn(Cc2ccc(Cl)cc2)c(C)c1NC(=O)c1noc2c1CCc1ccccc1-2", "Potency": "16.9 µM (active)"}
{"smiles": "Cc1onc(-c2c(Cl)cccc2Cl)c1C(=O)N1CCc2ccccc2C1", "Potency": "inactive"}
{"smiles": "O=C(CNC(=O)c1ccco1)OCC(=O)c1ccccc1", "Potency": "inactive"}
{"smiles": "Cc1ccc(O)c(N=Cc2cc(Cc3ccccc3)cc([N+](=O)[O-])c2O)c1", "Potency": "16.9 µM (active)"}
{"smiles": "CCn1nc([N+](=O)[O-])c(C(C#N)c2nc3cc(C(F)(F)F)ccc3s2)c(Cl)c1=O", "note": "(stereo not drawn)", "Potency": "2.69 µM (active)"}
{"smiles": "COc1ccc(-n2c(SCC(=O)Nc3cc(C)on3)nc3c(c2=O)SCC3)cc1OC", "Potency": "inactive"}
{"smiles": "CCSc1ncc(Cl)c(C(=O)Nc2ccccc2OC)n1", "Potency": "inactive"}
{"smiles": "Cc1ccc(NC(=O)Cn2nnc(C(=O)NCCc3ccccc3)c2N)c(C)c1", "Potency": "inactive"}
{"smiles": "CCC(=O)OCCNc1cc(Sc2nccn2C)c2nonc2c1[N+](=O)[O-]", "Potency": "19 µM (active)"}
{"smiles": "COc1ccc(CNC(=O)C2CCCN2C(=O)NCc2ccccc2)cc1", "note": "(stereo not drawn)", "Potency": "inactive"}
{"smiles": "CC(Sc1nnc2c(n1)[nH]c1ccccc12)C(=O)N(C)C1CCCCC1", "note": "(stereo not drawn)", "Potency": "26.9 µM (active)"}
{"smiles": "O=C(COc1ccc(Cl)cc1)Nc1nc(-c2cccs2)cs1", "Potency": "23.9 µM (active)"}
{"smiles": "Cc1ccc(-c2nnc(SCC(=O)NC3CCCC3)n2C)cc1", "Potency": "inactive"}
{"smiles": "CCOC(=O)Cn1c(=NC(=O)CSC(C)=O)sc2ccccc21", "Potency": "inactive"}
{"smiles": "CCCCc1c(C)nc2nc(SCc3ccc(Cl)cc3)[nH]n2c1=O", "Potency": "21.3 µM (active)"}
{"smiles": "O=C(NCCCN1CCOCC1)c1ccc2c(c1)N(Cc1ccc(Cl)cc1)C(=O)c1ccccc1S2=O", "note": "(stereo not drawn)", "Potency": "inactive"}
{"smiles": "Nc1nc(SCC(=O)Nc2ccc([N+](=O)[O-])cc2)[nH]c(=O)c1NC(=O)c1ccc(Br)cc1", "Potency": "inactive"}
{"smiles": "CSC1=NSC2=NC(=O)/C(=C\\c3coc4ccccc4c3=O)C(=N)N12", "Potency": "2.69 µM (active)"}
{"smiles": "COc1ccc(Cl)cc1NC(=O)C1CCN(C(=O)C2CC(=O)N(c3ccc(C)cc3)C2)CC1", "note": "(stereo not drawn)", "Potency": "inactive"}
{"smiles": "O=[N+]([O-])c1ccc(S(=O)(=O)c2ccccc2)nc1", "Potency": "37.9 µM (active)"}
{"smiles": "Cc1ccccc1Oc1cc(-n2ncc(Cl)c(Cl)c2=O)ncn1", "Potency": "12 µM (active)"}
{"smiles": "CCOc1ccc2nc(NC(=O)CS(=O)(=O)c3ccccc3)sc2c1", "Potency": "inactive"}
{"smiles": "O=S(=O)(C/C(=C/CO)S(=O)(=O)c1ccccc1)c1ccccc1", "Potency": "inactive"}
{"smiles": "CCCc1ccc(-c2c(C)sc(NC(=O)c3ccnn3C)c2C#N)cc1", "Potency": "23.9 µM (active)"}
{"smiles": "COc1cc2ccccc2cc1C(=O)N1CCCC1", "Potency": "inactive"}
{"smiles": "Nc1nnc(COc2ccc(Br)cc2Br)s1", "Potency": "inactive"}
{"smiles": "O=C1S/C(=C\\c2ccc(O)c([N+](=O)[O-])c2)C(=O)N1c1ccccc1Cl", "Potency": "9.53 µM (active)"}
{"smiles": "O=C1NC(=S)S/C1=C\\c1cc2ccccc2nc1N1CCCCC1", "Potency": "13.5 µM (active)"}
{"smiles": "CCN(CC)C(=O)Cn1c(=O)n(-c2ccccc2)c(=O)c2sccc21", "Potency": "inactive"}
{"smiles": "Cc1sc(N/N=C/c2cccnc2)nc1-c1ccccc1", "Potency": "23.9 µM (active)"}
{"smiles": "O=C(Cn1ncc2c([nH]c3ccccc32)c1=O)NCC1CCN(Cc2ccc(F)cc2)CC1", "Potency": "inactive"}
{"smiles": "Cc1cc(C)cc(C(=O)NC(CC(N)=O)c2ccc(NCCN3CCCC3)c([N+](=O)[O-])c2)c1", "note": "(stereo not drawn)", "Potency": "inactive"}
{"smiles": "COc1cccc(CNC(=O)CCCC(=O)NC(C)CCc2ccccc2)c1", "note": "(stereo not drawn)", "Potency": "inactive"}
{"smiles": "Cc1cc(C#N)c(SCC(N)=O)nc1-c1ccc(F)cc1", "Potency": "inactive"}
{"smiles": "CCOc1ccc(CNC(=O)CCCn2nc(CC)n3c(cc4occc43)c2=O)cc1", "Potency": "inactive"}
{"smiles": "Cc1cc(Cl)c(S(=O)(=O)N2CCSCC2)cc1OCC(=O)NC1CCCCC1", "Potency": "23.9 µM (active)"}
{"smiles": "Cn1c(N=Nc2ccc(N3CCOCC3)cc2)[n+](C)c2ccccc21", "Potency": "12 µM (active)"}
